Experimental data published in ChEMBL document CHEMBL1157539, “Thousands of chemical starting points for antimalarial lead identification” (Nature, 2010).

Experiments:
Format in all cases: functional
Plasmodium falciparum [1] = test: GSK_TCMDC: Inhibition of Plasmodium falciparum 3D7 in whole red blood cells, using parasite LDH activity as an index of growth. Test compounds present at 2uM
Plasmodium falciparum [2] = test: GSK_TCMDC: Inhibition of Plasmodium falciparum Dd2 in whole red blood cells, using parasite LDH activity as an index of growth. Test compounds present at 2uM
HepG2 = test: GSK_TCMDC: Percent inhibition of human HepG2 cell line. Test compounds present at 10uM.

| SMILES | Inhibition (Plasmodium falciparum [1]) | Inhibition (Plasmodium falciparum [2]) | Inhibition (HepG2) |
| --- | --- | --- | --- |
| CN1CCN(Cc2ccc(-c3ccc4c(Nc5ccc(F)cc5Cl)ccnc4c3)o2)CC1 | 100% | 100% | 8% |
| CC(C)COc1ccc(Cl)cc1Cc1nc(-c2nc3ccc(CN4CCCCC4)cc3[nH]2)co1.Cl | 100% | 70% | 49% |
| O=C(Cc1c[nH]cn1)Nc1cccc(-c2cccc(-c3nc4cc(C(F)(F)F)ccc4[nH]3)c2)c1 | 100% | 100% | 35% |
| CCCCN(CCCC)Cc1cc(Nc2ccnc3cc(Cl)ccc23)ccc1O.Cl | 100% | 87% | 67% |
| COc1ccc(OC)c2c1CC1NCC2c2c(OC)ccc(OC)c21.Cl (stereo not drawn) | 99% | 3% | 2% |
| NC(=O)c1ccsc1NC(=O)CNC(c1ccccc1)c1ccc(Cl)cc1 (stereo not drawn) | 83% | 89% | 25% |
| CCN(CC)CCON=Cc1cc(C)c2[nH]c3ccc(OCc4ccccc4)cc3c2c1C | 98% | 29% | 29% |
| O=C(c1cccc(-c2noc(C(F)(F)F)n2)c1)N1CCN(C(=O)c2ccc3cc[nH]c3c2)CC1 | 94% | 85% | 15% |
| COC(=O)c1cccc(CNCc2ccc(-c3cccc(-c4nc5cccc(C)c5[nH]4)c3)cc2)c1.O=C(O)C(F)(F)F | 100% | 84% | 0% |
| Cc1onc(-c2c(Cl)cccc2Cl)c1C(=O)NC1=NC(C)(C)ON1c1ccccc1 | 97% | 36% | 6% |
| Cl.Fc1cccc(COc2ccc(Nc3ncnc4sc(C#C[C@H]5CCCN5)cc34)cc2F)c1 | 98% | 17% | 13% |
